Shown are actives, neighbours in structure and some others; about 4.3% of the full set was active somewhere.
NR3A LBD binder – binders of NR3A ligand-binding domain, primary screen, biophysical, differential scanning fluorimetry, uHTS; 340,000 tested, 2.5% active; Glutamate receptor ionotropic, NMDA 3A (GRIN3A) ligand-binding domain; NR3A LBD differential scanning fluorimetry, Tm shift; 0% = protein alone, 100% = glycine-bound protein; AID 1259313, 2017; Tm shift relative to glycine control, % at 25 µM;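 active = melting temperature shift of at least 10% of the positive control shift, at one fixed dose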
ADAM17 inh – ADAM17 inhibitors, primary screen, biochemical, QFRET | 370,000 tested, 0.83% active | Disintegrin and metalloproteinase domain-containing protein 17 (Homo sapiens), P78536 | AID 720648, 2013 | recombinant ADAM17, EDANS/DABCYL FRET peptide cleavage | inhibition, % at 6.95 µM;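 active = inhibition above the mean of compounds lying between control limits plus 3 SD, set per campaign, cut at about 8.5% in these data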;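 note: 0% = DMSO-only wells as the low control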
ADAM10 inh – human ADAM10 inhibitors, primary screen, biochemical, QFRET, HTS; recombinant ADAM10, EDANS/DABCYL FRET peptide cleavage, 3 h; inhibition, % at 7 µM; 370,000 tested, 0.62% active;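 active = inhibition above a per-campaign cutoff equal to the mean of compounds falling between control-based bounds plus 3 SD, cut at about 20% in these data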;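 note: 0% = DMSO wells while the 100% control is not disclosed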
HGIII-sPLA2 inh – human group III sPLA2 inhibitors, primary screen, biochemical, QFRET, BODIPY PC-A2 liposome substrate | Group 3 secretory phospholipase A2 (Homo sapiens), Q9NZ20 | QFRET BODIPY PC-A2 liposome hydrolysis, fluorescence | inhibition, % at 12.2 µM | 370,000 tested, 0.56% active | AID 743126, 2013;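 active = inhibition above mean plus 3 SD of compounds lying within the high and low control bounds, cut at about 19% in these data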;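 note: 0% = median of test compound wells and 100% = no enzyme DMSO wells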
Target sequence (Q9NZ20 whole entry, looked up): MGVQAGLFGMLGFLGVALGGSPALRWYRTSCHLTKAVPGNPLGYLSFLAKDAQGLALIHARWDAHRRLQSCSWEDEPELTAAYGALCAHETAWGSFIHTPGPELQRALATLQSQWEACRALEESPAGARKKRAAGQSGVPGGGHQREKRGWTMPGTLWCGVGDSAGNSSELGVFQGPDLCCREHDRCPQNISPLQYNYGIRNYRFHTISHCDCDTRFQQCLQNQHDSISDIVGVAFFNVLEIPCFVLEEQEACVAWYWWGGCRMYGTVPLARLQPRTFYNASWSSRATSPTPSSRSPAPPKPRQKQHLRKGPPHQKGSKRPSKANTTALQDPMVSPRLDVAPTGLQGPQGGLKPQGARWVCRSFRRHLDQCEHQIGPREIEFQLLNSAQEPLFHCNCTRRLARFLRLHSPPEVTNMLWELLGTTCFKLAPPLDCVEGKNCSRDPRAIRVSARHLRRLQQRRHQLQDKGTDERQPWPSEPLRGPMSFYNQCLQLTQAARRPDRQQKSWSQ
FAS-TE inh – FAS thioesterase domain inhibitors, primary screen, biochemical, fluorescence intensity, uHTS; Fatty acid synthase (Homo sapiens), P49327; recombinant FAS-TE, OMFH fluorogenic substrate, fluorescence endpoint; inhibition, % at 15 µM; 360,000 tested, 0.67% active;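 active = compounds whose normalised, plate-corrected inhibition of enzyme fluorescence in the single-dose primary screen is 50% or more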;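 note: 0% = DMSO with enzyme and 100% = substrate without enzyme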
FAS-TE inh conf – FAS thioesterase domain inhibitors, confirmation, biochemical, fluorescence intensity, single concentration | shares compounds with FAS-TE inh | recombinant FAS-TE, OMFH fluorogenic substrate | inhibition, % at 15 µM | 2,300 tested, 45% active;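 active = compounds inhibiting the enzyme by at least 50% at 15 µM in any one of the replicates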;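 note: 0% = enzyme with DMSO only and 100% = wells lacking enzyme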
An asterisk follows results filed as active; ! = a repeat was not active.

For O=C(COc1ccc(Cl)cc1)Nc1ccc(C(=O)O)cc1NC(=O)COc1ccc(Cl)cc1 the results were NR3A LBD binder 10.2*, ADAM17 inh 1.6, ADAM10 inh 0.0, HGIII-sPLA2 inh -5.8, FAS-TE inh 51.0* and FAS-TE inh conf 65.7*.
For O=C(c1ccc([N+](=O)[O-])cc1)N1CCN=C1SCc1ccccc1 the results were NR3A LBD binder 0.9, ADAM17 inh 1.4, ADAM10 inh 7.3, HGIII-sPLA2 inh -0.1 and FAS-TE inh 6.0.
Screening COc1ccc(/C=C(\NC(=O)c2ccc([N+](=O)[O-])cc2)C(=O)N2CCOCC2)cc1 returned NR3A LBD binder -2.3, ADAM17 inh -1.4, ADAM10 inh 0.8, HGIII-sPLA2 inh -3.1, FAS-TE inh 81.8* and FAS-TE inh conf 87.2*.
Screening CSc1nc(-c2cccs2)c(C#N)c(=O)[nH]1 returned NR3A LBD binder 5.0, ADAM17 inh -1.8, ADAM10 inh -10.7, HGIII-sPLA2 inh -9.2 and FAS-TE inh -3.5.
Screening COC(=O)c1sc2ccccc2c1NC(=O)c1ccc(S(=O)(=O)N2CCCCC2)cc1 returned NR3A LBD binder 2.2, ADAM17 inh 2.5, ADAM10 inh 4.7, HGIII-sPLA2 inh 3.8, FAS-TE inh 62.4* and FAS-TE inh conf 32.5.
`S=C(NCc1ccccc1)N/N=C/c1cccs1` gave NR3A LBD binder -1.2, ADAM17 inh 2.2, ADAM10 inh 3.2, HGIII-sPLA2 inh 8.2 and FAS-TE inh 7.5.
`CN(C)c1cccc(-c2cnc(N3CCC(C(N)=O)CC3)nc2)c1` gave ADAM17 inh -4.9, ADAM10 inh -12.8 and HGIII-sPLA2 inh 2.5.
Screening Cn1c(=O)c([N+](=O)[O-])c(N2CCN(Cc3ccc4c(c3)OCO4)CC2)c2ccccc21 returned NR3A LBD binder 1.2, ADAM17 inh -3.8, ADAM10 inh 4.2, HGIII-sPLA2 inh -2.2, FAS-TE inh 86.1* and FAS-TE inh conf 53.8*.
Screening Cc1cc(C(=O)NC2CC(C)(C)Cc3c2cnn3-c2cccc(F)c2)nn1C (configuration not stated) returned NR3A LBD binder 11.7*, ADAM17 inh -3.2, ADAM10 inh -7.1, HGIII-sPLA2 inh 3.3 and FAS-TE inh -2.5.
`COP(=O)(OC)C(NC(=O)OCc1ccccc1)C(C)C` (configuration not stated) gave ADAM17 inh -2.2, ADAM10 inh -0.4 and HGIII-sPLA2 inh 1.1.
Screening COc1ccccc1NC(=S)NNC(=O)c1cc(C)n(C)n1 returned NR3A LBD binder 2.8, ADAM17 inh 0.8, ADAM10 inh -1.2, HGIII-sPLA2 inh 17.1 and FAS-TE inh -8.0.
N=C1C(c2nc3ccccc3s2)=C(O)CN1Cc1ccccc1 was read as NR3A LBD binder -1.4, ADAM17 inh -0.4, ADAM10 inh 2.9, HGIII-sPLA2 inh -2.5 and FAS-TE inh -2.2.
Screening O=C(COC(=O)c1cc([N+](=O)[O-])ccc1N1CCOCC1)Nc1ccc(Cl)cn1 returned NR3A LBD binder 2.4, ADAM17 inh 0.6, ADAM10 inh -8.1, HGIII-sPLA2 inh -2.7, FAS-TE inh 71.0* and FAS-TE inh conf 58.7*.
Screening O=C(c1cccs1)N1CC[C@H]2[C@H](CCCN2Cc2cc(F)cc(F)c2)C1 returned ADAM17 inh -4.7, ADAM10 inh -9.8 and HGIII-sPLA2 inh 9.8.
COC(=O)C1CN(Cc2ccccc2)CCS(=O)(=O)N1Cc1ccc(C)cc1 (configuration not stated) was read as ADAM17 inh -3.4, ADAM10 inh -4.7 and HGIII-sPLA2 inh -3.4.
Screening Cc1nc2cc(C(=O)N3CCN(C(=O)C(Cl)Cl)CC3)ccc2n1C1CCCC1 returned ADAM17 inh -1.8, ADAM10 inh -14.9 and HGIII-sPLA2 inh 12.5.
For C=C(C)/C=C1/CN(Cc2ccc3c(c2)OCO3)C(=N)N1C(=O)OCc1ccccc1 the results were ADAM17 inh 1.5, ADAM10 inh 1.2 and HGIII-sPLA2 inh 9.0.
Screening COc1ccc(-n2ncc3c(Nc4cccc(C)c4)ncnc32)cc1 returned NR3A LBD binder 28.6*, ADAM17 inh -6.3, ADAM10 inh -6.2, HGIII-sPLA2 inh 1.0 and FAS-TE inh 1.6.
`Cn1c(-c2ccccc2)cnc1NCc1cccc([N+](=O)[O-])c1` gave NR3A LBD binder 0.5, ADAM17 inh -1.5, ADAM10 inh -4.7, HGIII-sPLA2 inh -1.3, FAS-TE inh 70.9* and FAS-TE inh conf 67.2*.
Screening O=C1C(Cc2ccccc2)Nc2ncnc(N3CCN(c4ccccc4)CC3)c2N1Cc1ccc(Br)cc1 (configuration not stated) returned NR3A LBD binder -3.9, ADAM17 inh -3.6, ADAM10 inh -16.9, HGIII-sPLA2 inh 1.4, FAS-TE inh 82.8*! and FAS-TE inh conf 15.2.
`O=C(Nc1cccc(S(=O)(=O)N2CCCCC2)c1)c1ccc(S(=O)(=O)C(F)F)cc1` gave NR3A LBD binder -2.8, ADAM17 inh -0.8, ADAM10 inh 4.4, HGIII-sPLA2 inh -25.2, FAS-TE inh 59.4* and FAS-TE inh conf 39.1.
Cc1ccc(C(=O)CN(C(=O)c2ccc(Cl)c(Cl)c2)N2C(=O)C3C4C=CC(C4)C3C2=O)cc1 (configuration not stated) was read as NR3A LBD binder -22.9, ADAM17 inh -2.9, ADAM10 inh -6.8, HGIII-sPLA2 inh 4.7, FAS-TE inh 60.7* and FAS-TE inh conf 30.0.
Screening CC(C)C[C@H](NC(=O)c1nc[nH]c1C(=O)N[C@@H](CC(C)C)C(=O)OC(C)(C)C)C(=O)OCc1ccccc1 returned NR3A LBD binder -31.3, ADAM17 inh 1.8, ADAM10 inh 5.9 and HGIII-sPLA2 inh -12.1.
`CCOc1ccc(/C=C2\SC(=S)NC2=O)cc1OC` gave NR3A LBD binder -4.1, ADAM17 inh -1.7, ADAM10 inh 3.6, HGIII-sPLA2 inh -2.9 and FAS-TE inh 2.8.
